Compounds with a hit are over-represented: about 28% of the library has one in this group of screens.
PLK1 kinase inh: PLK1 (human) kinase inhibition; P53350; recombinant PLK1 kinase, TR-FRET peptide phosphorylation; inhibition, % at 10 µM; actives 0.53% (n = 97,000); AID 619;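 active = inhibition of 50% or more in the single-concentration screen; inactive = inhibition below 50%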;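 also: 0% = DMSO max control and 100% = H-89 dihydrochloride min control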
CYP2C9 inh: inhibitors of human CYP2C9; P11712; CYP2C9 Supersomes, luciferin-H conversion, luminescence; inhibition, % at 5 µM; actives 20% (n = 96,000);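 active = blocking of liver enzyme CYP2C9 beyond about 50% at 5 µM, limit read from the data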
PLK1 PBD inh: Plk1 (human) PBD binding inhibition; Plk1 PBD phosphopeptide binding, fluorescence polarization; inhibition, %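 (tested at about 20 µM)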; actives 0.13% (n = 97,000); AID 693; in the data active = inhibition above about 34%, passing the limit was not always enough
CYP2C19 act: increases human CYP2C19 enzyme activity. 96,000 tested, under 10 active. recombinant CYP2C19, luciferin-H EGE luminescence; hits give high values; 0 = fully inhibited enzyme, 1 = untreated enzyme. AID 1025. activation factor at 5 µM;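 active = activation factor of at least 2 at 5 µM in the primary screen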;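 also: 0 = wells with 2.5 mM tranylcypromine and 1 = vehicle-only wells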
Target sequence (P33261 whole entry, looked up): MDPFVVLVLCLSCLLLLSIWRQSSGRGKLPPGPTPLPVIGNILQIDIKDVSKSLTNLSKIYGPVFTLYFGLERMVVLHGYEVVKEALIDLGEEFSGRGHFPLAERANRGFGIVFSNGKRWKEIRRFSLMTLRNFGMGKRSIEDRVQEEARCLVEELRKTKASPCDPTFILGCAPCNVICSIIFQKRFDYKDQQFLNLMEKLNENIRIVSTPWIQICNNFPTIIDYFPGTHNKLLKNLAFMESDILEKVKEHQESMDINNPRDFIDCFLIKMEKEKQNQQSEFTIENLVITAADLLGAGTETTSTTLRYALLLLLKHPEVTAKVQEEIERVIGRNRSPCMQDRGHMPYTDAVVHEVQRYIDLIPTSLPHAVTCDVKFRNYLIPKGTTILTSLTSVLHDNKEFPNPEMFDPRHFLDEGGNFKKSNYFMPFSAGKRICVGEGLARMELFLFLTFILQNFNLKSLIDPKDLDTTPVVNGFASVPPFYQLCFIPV
CYP2C19 inhib: blocks human cytochrome P450 2C19; P33261; CYP2C19 Supersomes, luciferin-H EGE luminescence, 30 min; inhibition, % at 5 µM; actives 21% (n = 96,000); AID 778;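 active = CYP2C19 inhibition above a set limit at 5 µM in the primary screen, cut at about 50% in these data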;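 also: plate controls were negative control wells for no effect and 2.5 mM tranylcypromine positive control for full effect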
CYP2C9 activ: activators of human CYP2C9; P11712; actives 1.4% (n = 96,000); AID 1024; activation factor at 5 µM; recombinant CYP2C9, luciferin-H conversion, luminescence; hits give high values; factor 1 = untreated enzyme, 0 = blocked;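 active = activation factor of 2 or more for CYP2C9 at a 5 µM dose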;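 also: 0 = sulfaphenazole-blocked wells and 1 = vehicle-only wells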
Active calls of the source: *.

How did COc1nnc(-c2ccc(C)c(S(=O)(=O)NCCO)c2)c2ccccc12 do in these assays?
PLK1 kinase inh: -5.5; CYP2C9 inh: -23.7; PLK1 PBD inh: -8.8; CYP2C19 act: 1.1; CYP2C19 inhib: -8.1; CYP2C9 activ: 1.2

How did Cc1cc(C(=O)CN2C(=O)NC3(CCCc4ccccc43)C2=O)c(C)n1Cc1ccco1 (stereo not drawn) do in these assays?
PLK1 kinase inh: -7.0; CYP2C9 inh: 73.9*; PLK1 PBD inh: 23.3; CYP2C19 act: 0.7; CYP2C19 inhib: 27.2; CYP2C9 activ: 0.3

What do the screens show for `COc1ccc(CCNC(=O)CSc2ccc(-c3ccccc3)nn2)cc1OC`?
PLK1 kinase inh: -8.8; CYP2C9 inh: 24.6; PLK1 PBD inh: -12.7; CYP2C19 act: 0.3; CYP2C19 inhib: 70.7*; CYP2C9 activ: 0.8

What do the screens show for `Cc1cc(=O)oc2cc(OC(C)C)ccc12`?
CYP2C9 inh: 4.1; CYP2C19 act: 0.9; CYP2C19 inhib: 7.3; CYP2C9 activ: 1

What do the screens show for `Cc1c(C(=O)O)sc2ncn(C)c(=O)c12`?
PLK1 kinase inh: -8.1; CYP2C9 inh: 14.5; PLK1 PBD inh: 23.0; CYP2C19 act: 1.1; CYP2C19 inhib: -9.0; CYP2C9 activ: 0.9

What do the screens show for `COc1ccc(Br)cc1CNc1ccc(O)cc1`?
PLK1 kinase inh: -9.9; CYP2C9 inh: 30.0; PLK1 PBD inh: -6.5; CYP2C19 act: 0.3; CYP2C19 inhib: 73.0*; CYP2C9 activ: 0.7

What do the screens show for `COc1ccc(C(C)=O)cc1CN1C(=O)C(C)N(c2ccc(C)cc2)C1=O` (stereo not drawn)?
PLK1 kinase inh: -6.7; CYP2C9 inh: 84.4*; PLK1 PBD inh: -16.7; CYP2C19 act: 0.2; CYP2C19 inhib: 81.8*; CYP2C9 activ: 0.2

How did CCC(=O)N1CCc2cc(S(=O)(=O)CCC(=O)Nc3cccc(F)c3)ccc21 do in these assays?
PLK1 kinase inh: 4.8; CYP2C9 inh: 8.7; PLK1 PBD inh: -14.5; CYP2C19 act: 0.9; CYP2C19 inhib: 7.0; CYP2C9 activ: 0.9

What do the screens show for `CCOC(=O)c1cc(C)n(-c2ccc(OC)c(OC)c2)c1C`?
CYP2C9 inh: 63.4*; CYP2C19 act: 0.1; CYP2C19 inhib: 87.5*; CYP2C9 activ: 0.4

What do the screens show for `CCCCN1Cc2cc(C(=O)c3cc(F)ccc3O)cnc2NC1=O`?
PLK1 kinase inh: 0.5; CYP2C9 inh: 38.0; PLK1 PBD inh: -3.6; CYP2C19 act: 0.8; CYP2C19 inhib: 22.9; CYP2C9 activ: 0.6

Results for COc1ccc(OC)c(S(=O)(=O)N2CCC(C(=O)NCCc3ccccc3)CC2)c1 ?
PLK1 kinase inh: -10.5; CYP2C9 inh: -216.5; PLK1 PBD inh: -20.0; CYP2C19 act: 0.6; CYP2C19 inhib: 41.2; CYP2C9 activ: 3.2*

How did O=C1c2ccccc2NC(c2cccc(F)c2)N1Cc1ccco1 (stereo not drawn) do in these assays?
PLK1 kinase inh: -16.8; CYP2C9 inh: 95.6*; PLK1 PBD inh: 4.2; CYP2C19 act: 0.1; CYP2C19 inhib: 91.8*; CYP2C9 activ: 0

Results for COc1cc(-c2nc(Cc3c(F)cccc3Cl)no2)cc(OC)c1OC ?
PLK1 kinase inh: -10.5; PLK1 PBD inh: -26.1

What do the screens show for `O=C1COc2ccc(C(=O)CSc3nnc(-c4cccs4)n3Cc3ccccc3)cc2N1`?
PLK1 kinase inh: 6.3; CYP2C9 inh: 62.6*; PLK1 PBD inh: -19.9; CYP2C19 act: 0.5; CYP2C19 inhib: 51.7*; CYP2C9 activ: 0.4

Results for COc1ccc2cc(Br)ccc2c1CC(=O)NC1CC(C)(C)NC(C)(C)C1 ?
PLK1 kinase inh: -4.6; CYP2C9 inh: 12.6; PLK1 PBD inh: 23.7; CYP2C19 act: 0.8; CYP2C19 inhib: 16.8; CYP2C9 activ: 0.9

How did CN(Cc1ccco1)C(=O)c1ccc(N2CCCC2=O)cc1 do in these assays?
PLK1 kinase inh: -14.5; CYP2C9 inh: -0.6; PLK1 PBD inh: 13.0; CYP2C19 act: 1; CYP2C19 inhib: 4.6; CYP2C9 activ: 1

What do the screens show for `CC(C)(C)NC(=O)C(=O)N/N=C/c1cccs1`?
PLK1 kinase inh: -7.8; CYP2C9 inh: 32.8; PLK1 PBD inh: -16.0; CYP2C19 act: 0.9; CYP2C19 inhib: 10.3; CYP2C9 activ: 0.7

What do the screens show for `CCn1nnc(-c2ccccc2NS(=O)(=O)c2ccc(S(=O)(=O)N3CCCCCC3)cc2)n1`?
PLK1 kinase inh: 4.3; CYP2C9 inh: 5.3; PLK1 PBD inh: -18.3; CYP2C19 act: 0.9; CYP2C19 inhib: 6.3; CYP2C9 activ: 0.9

What do the screens show for `Nc1ccc(Oc2ccc([N+](=O)[O-])cc2[N+](=O)[O-])cc1`?
PLK1 kinase inh: -37.4; CYP2C9 inh: 1.0; PLK1 PBD inh: -7.8; CYP2C19 act: 0.7; CYP2C19 inhib: 25.5; CYP2C9 activ: 1

Results for Clc1ccc(OCCSc2ncccn2)c2ccccc12 ?
PLK1 kinase inh: -9.6; CYP2C9 inh: -5.0; PLK1 PBD inh: 0.6; CYP2C19 act: 0.9; CYP2C19 inhib: 11.1; CYP2C9 activ: 1.1

Results for O=C(CN(Cc1ccc(F)cc1)S(=O)(=O)c1ccccc1)N1CCCCC1 ?
PLK1 kinase inh: -8.1; CYP2C9 inh: 45.4; PLK1 PBD inh: 8.6; CYP2C19 act: 0.3; CYP2C19 inhib: 65.4*; CYP2C9 activ: 0.5

Results for COc1ccc(CNC(=O)Cc2csc(Nc3nc(=S)[nH]c4ccccc34)n2)cc1 ?
PLK1 kinase inh: -1.4; CYP2C9 inh: 86.3*; PLK1 PBD inh: 9.2; CYP2C19 act: 0.3; CYP2C19 inhib: 65.5*; CYP2C9 activ: 0.1

Results for CC(CCc1ccccc1)NC(=O)C1CCCN(C(=O)c2cc3sccc3n2C)C1 (stereo not drawn) ?
PLK1 kinase inh: -5.5; CYP2C9 inh: 48.6; PLK1 PBD inh: 16.4; CYP2C19 act: 0.7; CYP2C19 inhib: 32.7; CYP2C9 activ: 0.5

What do the screens show for `O=C(Nc1ccccc1-c1ccccc1)c1ccc(Br)o1`?
PLK1 kinase inh: 1.3; CYP2C9 inh: 30.2; PLK1 PBD inh: 17.8; CYP2C19 act: 0.5; CYP2C19 inhib: 47.6; CYP2C9 activ: 0.7

Results for CC(C)C(=O)NC(=S)Nc1ccc(S(=O)(=O)NC(C)(C)C)cc1 ?
PLK1 kinase inh: -4.0; CYP2C9 inh: 50.0*; PLK1 PBD inh: -12.9; CYP2C19 act: 0.6; CYP2C19 inhib: 37.0; CYP2C9 activ: 0.5

Results for COc1ccc(O)c(-c2[nH]ncc2C(=O)c2ccccc2C)c1 ?
PLK1 kinase inh: 33.9; CYP2C9 inh: 86.9*; PLK1 PBD inh: 31.9; CYP2C19 act: 0.1; CYP2C19 inhib: 90.2*; CYP2C9 activ: 0.1

Results for Cc1cc(C)c(S(=O)(=O)Nc2ccc(O)cc2)cc1C ?
PLK1 kinase inh: -12.6; CYP2C9 inh: -12.5; PLK1 PBD inh: -2.6; CYP2C19 act: 0; CYP2C19 inhib: 97.0*; CYP2C9 activ: 1.1

How did Cc1cccc(N(CC(=O)NCCSCc2ccco2)S(=O)(=O)c2ccccc2)c1 do in these assays?
PLK1 kinase inh: -1.8; CYP2C9 inh: 70.9*; PLK1 PBD inh: 0.6; CYP2C19 act: 0.3; CYP2C19 inhib: 67.8*; CYP2C9 activ: 0.3

From PubChem BioAssay
